# Test results published in ChEMBL document CHEMBL3988442, “University of Dundee, Small-Polar-MMV Screening Library” (2021).
# In all, about 48,000 compounds went through this assay and about 13,000 (27%) showed an effect of 50% or more. The list shows a part of the results.
# Test system: Wolbachia pipientis
# Assay: Anti-Wolbachia Cell-Based Screen
# Format: functional
# Parameters: scale not given: in the data most compounds retested in dose-response had high values
# Settings: 5 µM
row,SMILES,Percent Effect [%]
1,O=C(CCCc1ccccn1)N1CCCC1c1noc(C2CC2)n1 (centres undefined),105.7
2,COCCN1CCC(CN(CC2CCCO2)C(=O)CNC(C)=O)CC1 (centres undefined),106.5
3,CCOC(C)c1nc(Cn2cc(C(=O)NC)ccc2=O)cs1 (centres undefined),-7.956
4,Cn1cc(C(=O)NC(Cn2cccn2)C(C)(C)C)cn1 (centres undefined),91.75
5,CC(c1ccc(Cl)cc1)N1CCN(CCS(C)(=O)=O)CC1 (centres undefined),6.907
6,CC(C)Cc1noc(CN2CCN(C(=O)c3cccc(F)c3)CC2)n1,1.261
7,COc1cc(F)ccc1-c1cc(N)ccn1,-8.193
8,Cc1ccc(CN(C)C(=O)NCC(C)(C)S(C)(=O)=O)s1,-13.6
9,O=C(NC1CC1)[C@H]1COC[C@H]2CN(c3ncc(F)cn3)C[C@H]21,-1.694
10,CN(CCOc1ccccc1Cl)S(=O)(=O)N1CCOCC1,-15.33
11,CCN1CCC(Cn2ccc3c(OC)c(OC)ccc3c2=O)C1 (centres undefined),-8.791
12,CC(C)N1CCOCC2(CCN(c3cnccn3)CC2)C1.O=C(O)C(F)(F)F,-21.42
13,CCN1CCN(C(=O)NCc2cccc(-c3cnn(C)c3)c2)CC1,-0.06636
14,COCCN(Cc1cccc(O)c1)Cc1ccccc1F,0.04507
15,CN(C)CCCNC(=O)c1ccc(Cl)cc1Cl,119
16,CC1CN(C)CCN1C(=O)c1cnc2onc(CC(C)(C)C)c2c1 (centres undefined),4.024
17,F[C@@H]1CN(CC2CCCCC2)C[C@@H]1OCc1nc2ccccc2o1,-16.46
18,COCCCNC(=O)Cn1nnc(-c2cc3ccccc3o2)n1,-9.995
19,Cc1ncc(C(=O)NCCNc2ccncc2)s1,106.3
20,O=C(Nc1ccc(-n2cccn2)cc1)N1C[C@H](O)[C@@H](N2CCOCC2)C1,1.189
21,CC(=O)c1cc2ncc(C(=O)NC3CCCC3)cc2[nH]1,115.8
22,CC(=O)NC1CCc2ccc(S(=O)(=O)NCc3ncccc3C)cc21 (centres undefined),37.01

row,SMILES,Percent Effect [%]
1,O=C(O)c1nnn(Cc2cccc(C(F)(F)F)c2)c1-c1ccncc1,-2.735
2,Cc1ccccc1N1CCN(C(=O)c2ccc[nH]2)C(C)C1 (centres undefined),-11.11
3,N[C@H]1CN(C(=O)c2ccc(Cl)cc2F)C[C@@H]1C1CC1,-16.98
4,CCc1ccc(C(=O)NCCCC2(C3OCCO3)CCOCC2)cc1,-33.3
5,CCNC(=O)N1CCC(=Cc2ccccc2)CC1,6.266
6,CCN1CCN(c2ncc(-c3cc(C)no3)c(-c3ccco3)n2)CC1,110.6
7,COc1ccccc1CNC(C)c1ccc(-n2ccnc2)cc1.Cl (centres undefined),2.759
8,O=C(c1cccc2c1OCO2)N1CCCC(n2cccn2)C1 (centres undefined),2.187
9,CCS(=O)(=O)N1CCC2(CC1)CN(Cc1ccccn1)C(=O)CO2.O=C(O)C(F)(F)F,-5.616
10,Cc1ccccc1C(=O)N1C[C@@H]2OCCN(c3ncccn3)[C@@H]2C1.O=C(O)C(F)(F)F,105.7
11,Cc1ccc(C(C)NCCc2nccn2Cc2ccccc2)o1 (centres undefined),-3.119
12,COc1ncc(C(=O)N2CCCC3(C=Cc4ccccc4O3)CC2)cn1 (centres undefined),1.868
13,COc1cc(C(=O)N2CC3(CCNCC3)c3cc(Cl)ccc32)ccn1.O=C(O)C(F)(F)F.O=C(O)C(F)(F)F,123.4
14,O=C(Nc1cnn(CC(=O)N2CCCCO2)c1)c1ccccn1,-7.331
15,CNc1cccc(C2CCCN(C(=O)c3ccn(C)n3)C2)n1 (centres undefined),117.7
16,COc1cccc(CNC(=O)N2CCN3CCNC(=O)C3C2)c1 (centres undefined),-4.227
17,CC(=O)N1N=C(c2ccccc2)OC1C(=O)NCCc1cccc(Cl)c1 (centres undefined),1.222
18,O=C(CCc1ccccc1F)N1CCC(Nc2cccnn2)CC1,101.4
19,Cc1ccc(CN2CC[C@@H]3OCCN(Cc4ccncc4)[C@H]3CC2)s1.O=C(O)C(F)(F)F.O=C(O)C(F)(F)F.O=C(O)C(F)(F)F,91.24
20,CN(Cc1ccc(CCC(C)(C)O)cc1)Cc1cccnc1,-22.62
21,Cn1cc(CN2CCC3(CCCN(C(=O)c4cnccn4)C3)C2)cn1 (centres undefined),7.413
22,CN(C)C(=O)c1cccc(NC(=O)N(CCO)Cc2ccsc2)c1,5.648

row,SMILES,Percent Effect [%]
1,Cc1nc(N)c2ccc(C3CCCCN3)nc2n1.Cl (centres undefined),107.4
2,CCOCC1CN(C(=O)Cc2ccccn2)Cc2cnn(C)c21.O=C(O)C(F)(F)F.O=C(O)C(F)(F)F (centres undefined),117.4
3,Cc1nc(C)c(C(=O)N2CCc3nc4c(C)csc4c(=O)n3CC2)s1.Cl,93.57
4,CCCc1nc(C)cc(N2CCNC(C(=O)Nc3ccc(C)nc3)C2)n1 (centres undefined),-5.575
5,COCCOC1CCN(C(=O)NCc2coc3ccccc23)CC1,-1.148
6,O=C(COc1ccccc1)N1CCC[C@]2(C[C@H](OCC3CC3)CO2)C1,5.425
7,CCc1nnc2n1CCN(Cc1ccc(C(=O)N3CCCC3)cc1)C2,0.2623
8,CN1C(=O)C[C@@H]2[C@@H]1CCN2C(=O)c1ccc[nH]1,-0.2597
9,Cc1noc(C2CCC3(CCN(C(=O)c4c(C)noc4C)CC3)O2)n1 (centres undefined),-1.941
10,CC(C)[C@@H]1CN(c2ccc(C(F)(F)F)cn2)C[C@H]1NS(C)(=O)=O,-16.11
11,Cc1nn(C)c2nc(N(Cc3ccncc3)CC3CCCO3)sc12 (centres undefined),-11.41
12,CN(C)CCNc1cc(-c2ccc[nH]c2=O)c2cc[nH]c2n1,6.813
13,CCc1nc(N2CCN(CCOC)CC2)c2cnn(C)c2n1,1.381
14,Cc1ccc(OCc2nc(CNCC3CN(C)CCO3)cs2)cc1 (centres undefined),109.6
15,CCc1ccc(CN2CCN(Cc3ncc[nH]3)[C@H]3CS(=O)(=O)C[C@H]32)nc1,8.56
16,COCC(=O)N1CCOC2(CCCN(c3cnccn3)C2)C1.O=C(O)C(F)(F)F (centres undefined),-12.12
17,CN(C)C1CCCN(C(=O)NCCC(=O)N2CCCCCC2)C1 (centres undefined),0.3491
18,CC(C)C(C)(C#N)NC(=O)Cn1cc(C(N)=O)c(-c2ccccc2)n1 (centres undefined),12.8
19,O=S(=O)(NC1CC1)c1cccc(Br)c1,-14.81
20,CS(=O)(=O)NC1(CCc2ccc(NC(=O)C3CC3)nc2)CCCCC1,95.32
21,CC1=C(c2ccc(Cl)cc2)S(=O)(=O)N=C1N1CCc2ccccc21,182.9
22,CCCN(C(=O)COCC)c1cccc(C)c1,-29.78

row,SMILES,Percent Effect [%]
1,CCN(CCO)C(=O)C1CCC(=O)N(Cc2cccc(OC)c2)C1 (centres undefined),4.416
2,CC(C(=O)NC1CCCC1)S(=O)(=O)Cc1noc(C(C)(C)C)n1 (centres undefined),6.849
3,O=C(CCC1CCCC1)N1C[C@H]2CC[C@@H]1CN(Cc1ccncc1)C2,3.308
4,OCC1(O)CCN(Cc2ccc(-c3cc[nH]n3)s2)CC1,-3.236
5,O=C(NCCc1ccccc1)c1cn(CCNCc2cccnc2)nn1,-1.891
6,COCC(C)NC(=O)c1nnn(-c2ccc(OC)cc2)n1 (centres undefined),5.009
7,CCc1noc(CC)c1CC(=O)N1CCN(C(=O)C2CCCC2)CC1,-21.61
8,O=C(c1ccc(C2CCCO2)s1)N1Cc2ccccc2C1 (centres undefined),-6.563
9,COc1cccc(-n2nnc(C(=O)N3CCN(C)CC3C)c2C)c1 (centres undefined),13.25
10,COCCN1CCC(CN(C)c2ncnc3c2c(C)nn3C)C1 (centres undefined),-22.39
11,F[C@@H]1CN(CC2CC2)C[C@@H]1OCc1nc2ccc(C(F)(F)F)cc2[nH]1,-10.92
12,CC(C)c1n[nH]c(C2CN(C(=O)c3cccc4cn[nH]c34)CCO2)n1 (centres undefined),2.376
13,O=C(O)C(F)(F)F.O=C(c1ccccc1F)N1CCC2(CC1)CC(Oc1ccccn1)CO2 (centres undefined),109.1
14,Cn1nc2c(c1NC(=O)c1ccc(C3CCCN3C3CCC3)s1)CCC2 (centres undefined),91.78
15,CS(=O)(=O)NC1CCN(C(=O)CCC2CCCO2)CC1 (centres undefined),10.42
16,CC(C)C(=O)NCc1cc(Br)ccc1F,-9.372
17,Cc1ccn(-c2ccc(N3CCN(Cc4ccccn4)CC3)nn2)n1,-3.971
18,O=S(=O)(CCSc1nccn1C1CC1)c1ccccc1,2.896
19,Cc1ccc(N(C)[C@@H]2CC[C@@H]3CN(C(=O)CC4CCOCC4)C[C@@H]32)nn1,152.8
20,Cn1cccc1C(=O)N1CCN(Cc2cccnc2)c2ncccc2C1.O=C(O)C(F)(F)F.O=C(O)C(F)(F)F,51.12
21,Cc1ccc(-c2nc(CN(C)C3CCS(=O)(=O)C3)cs2)o1 (centres undefined),-14.87
22,CN(C)C(=O)c1nc2c(n1C)CCN(Cc1ccccc1)C2,0.7909

row,SMILES,Percent Effect [%]
1,N#Cc1ccc(CN2CCCC3(Cc4ccccc4CNC3=O)C2)cc1 (centres undefined),129.6
2,CCn1nc(C)cc1C(=O)N1CCOc2cc(C)ccc21,-0.2889
3,CCN(c1cccc(F)c1)S(=O)(=O)c1cc(C(=O)O)cc2c1CCC2,-8.987
4,CC(=O)NCc1nccnc1C1CCN(C(=O)c2cc[nH]n2)CC1,109
5,CCc1ccc(C(=O)N2CCC(N(C)C(=O)OC(C)(C)C)C2)o1 (centres undefined),8.552
6,O=C(c1ccnnc1)N1C[C@H]2CCC[C@@H](OCc3cccnc3)[C@@H]2C1,-7.774
7,CCn1cnnc1C1CCN(C(=O)c2cnc(C3CC3)s2)CC1,-9.527
8,CNc1cncc(C2CCCN2Cc2ccccn2)n1 (centres undefined),-6.614
9,CCCn1ncc(C(=O)N2CCN([C@H]3CCCC[C@@H]3O)CC2)c1C,2.84
10,Cc1nn(C)c(C)c1-c1c(-c2ccccc2)ncn1[C@H](CO)C(=O)O,-8.389
11,O=C(O)C(F)(F)F.O=C(O)C(F)(F)F.O=C1COC2(COCCN(Cc3cccnc3)C2)CN1c1ccccc1 (centres undefined),-10.32
12,Cc1ccc(CN2CC3(CCN(C(=O)Cc4ccc(Cl)cc4)C3)C2)o1,100.7
13,CC(C)=CCN(C)C1CCCN(Cc2noc(C)n2)C1 (centres undefined),0.8027
14,COCCN(C(=O)c1ccc(OC)cc1)c1ccc(C#N)cc1,3.07
15,COc1ccc(CCNC(=O)C2CC2)c(Cl)c1,-15.6
16,CN1CCOC(CN(C(=O)CCc2cnn(C)c2)c2nccs2)C1 (centres undefined),107
17,CCCS(=O)(=O)N1CCC(NC(=O)c2ccc(Cl)s2)CC1,8.314
18,CC(c1ccco1)N(C)C(=O)NCCOc1ccc(C#N)cc1 (centres undefined),99.5
19,O=C(CO)N1CCOC2(CCCN(c3ncc(F)cn3)C2)C1.O=C(O)C(F)(F)F (centres undefined),5.697
20,CC(Nc1ccc(CCN2CCOCC2)cc1)C(=O)N(C)CCC#N (centres undefined),7.396
21,Cc1occc1C(=O)N1CCC2(CCN(Cc3cccs3)C2)CC1.O=C(O)C(F)(F)F,-0.4808
